Source: the supplement of paper PMC12350171
Structures can show the parent of a compound that is named as a salt. Unmarked numbers belong to inactive results.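 Rule for the calls: active = AUC significantly below DMSO controls by Student t-fit with adjusted P under 0.01; inactive = not significantly reduced.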

tested on: Haemophilus parainfluenzae; assay: growth AUC normalised to DMSO control (fraction of control); higher = less growth inhibition, active = hit call of the paper; conditions: 20 µM
Procedure, shortened: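 Hemin and NAD were added to the medium for Haemophilus parainfluenzae. All pathogens, after two anaerobic passages, were inoculated at a starting OD578 of 0.01 into pre-reduced mGAM plates with 20 μM compound and 1% DMSO under breathable seals, and OD578 was read hourly for 24 h in three biological replicates. AUC of each growth curve was obtained with the trapezoidal rule up to the exponential-to-stationary transition and normalised to DMSO controls from the same plate.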

| Structure (SMILES) | growth AUC normalised to DMSO control |
| --- | --- |
| Cc1ccc(C(=O)c2ccc(CC(=O)O)n2C)cc1 [Tolmetin sodium salt dihydrate] | 1.07 |
| COC1=C(OC)C(=O)C(CCCCCCCCCCO)=C(C)C1=O [Idebenone] | 1.04 |
| COC(=O)C1=C(C#N)NC(C)=C(C(=O)OC(C)C)C1c1cccc([N+](=O)[O-])c1 (configuration not stated) [Nilvadipine] | 0.985 |
| CCCCc1nc(Cl)c(CO)n1Cc1ccc(-c2ccccc2-c2nnn[nH]2)cc1 [Losartan] | 1.45 |
| CN(C)CC/C=C1/c2ccccc2COc2ccc(CC(=O)O)cc21 [Olopatadine hydrochloride] | 0.881 |
| OC(CCN1CCCCC1)(c1ccccc1)C1CCCCC1 (configuration not stated) [Trihexyphenidyl-D,L hydrochloride] | 1.01 |
| c1ccc(CC2=NCCN2)cc1 [Tolazoline hydrochloride] | 1.03 |
| CN[C@@H]1[C@@H](O)[C@@H](O[C@@H]2[C@@H](O)[C@H](O[C@H]3OC(CN)=CC[C@H]3N)[C@@H](N)C[C@H]2N)OC[C@]1(C)O [Sisomicin sulfate] | 0.864 |
| Cc1nnc(NS(=O)(=O)c2ccc(N)cc2)s1 [Sulfamethizole] | 0.903 |
| CCCc1nc(C)c2c(=O)nc(-c3cc(S(=O)(=O)N4CCN(CC)CC4)ccc3OCC)[nH]n12 [Vardenafil] | 1.03 |
| CC(C)NCC(O)c1cc(O)cc(O)c1 (configuration not stated) [Metaproterenol sulfate] | 0.99 |
| CCCCC(O)c1ccccc1 (configuration not stated) [Fenipentol] | 0.989 |
